# Screening data: PubChem, National Center for Advancing Translational Sciences (NCATS)
# An excerpt weighted towards active compounds, which were near 7.5% of everything screened.
# FMDV inh – foot and mouth disease virus antiviral activity. Potency, µM (titrated, usually from 57.9 µM), for inactives: at the top dose activity change, negative = inhibition, actives largely listed as inhibitors. hit rate 1.2% among 410,000. AID 1159524. FMDV antiviral cell-based qHTS; calls by dose curve; tested in HEK293T cells; also: read-out not given here; potency is read from the fitted curve at half-maximal effect; nearly all actives have a fitted effect of over 45% in size
# HCMV antiviral – inhibitors of human cytomegalovirus | HFF cells, HCMV-luciferase reporter, 72 h; hits give low values | activity change, negative = inhibition, % at 57.5 µM | hit rate 4.5% among 410,000; in the data active = activity change below about -60%; inconclusive = no clear call, values can overlap the other calls; inactive = above about -39%
#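 Inhibition of viral replication was scored as loss of reporter luminescence in HFFs infected with HCMV-luciferase (MOI 1 PFU/cell) for 72 h; compounds tested at 2 doses, normalized to buffer and Salinomycin controls.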
# HCV inhibitor – inhibitors of hepatitis C virus infection | Huh7.5.1 HCVcc-Cre infection, luciferase reporter, 44 h | Potency, µM (series often up to 41.8 µM), inactives show at the top dose activity change, negative = inhibition, most hits filed as inhibitors | hit rate 3.4% among 340,000; also: potency is read from the fitted curve at half-maximal effect
#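 Seed cells (1,000/well) for 4 h; treat with compound and infect with HCVcc-Cre, moi about 0.5. Incubate 44 h, then detect luciferase activity.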
# FBPA Giardia inh – Giardia lamblia aldolase inhibition | purified Giardia FBPA | Potency, µM (top dose mostly 59.6 µM), without a hit: at the highest dose activity, negative = inhibition, actives largely listed as inhibitors | hit rate 0.71% among 290,000; also: potency is read from the fitted curve at half-maximal effect; nearly all actives have a fitted effect of over 55% in size
# Target sequence (A8B2U2 whole entry, looked up): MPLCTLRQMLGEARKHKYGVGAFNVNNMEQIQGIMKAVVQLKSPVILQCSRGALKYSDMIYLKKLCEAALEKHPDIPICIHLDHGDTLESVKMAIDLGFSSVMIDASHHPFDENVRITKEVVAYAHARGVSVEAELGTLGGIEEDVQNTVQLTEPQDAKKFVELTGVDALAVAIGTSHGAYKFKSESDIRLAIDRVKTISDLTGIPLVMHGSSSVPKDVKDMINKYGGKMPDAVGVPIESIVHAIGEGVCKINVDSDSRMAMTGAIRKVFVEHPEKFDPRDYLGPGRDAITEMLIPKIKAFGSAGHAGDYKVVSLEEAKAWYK
#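 Giardia FBPA (40 nM reagent) was preincubated 10 min at RT with compound (up to 57.5 uM final), then substrate plus GAPDH/TPI/NAD/arsenate coupling system with diaphorase/resazurin was added; resorufin fluorescence (525/598 nm) was read after 20 min.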
# Vaccinia Venus – inhibitors of vaccinia virus (Venus reporter); hit rate 0.46% among 330,000; Potency, µM (series often up to 36.5 µM), inactives show at the top dose activity change, negative = inhibition, usual class: inhibitors; Vaccinia virus Venus reporter expression, fluorescence; calls by dose curve; tested in A549 cells; also: potency is read from the fitted curve at half-maximal effect; nearly all actives have a fitted effect of over 30% in size
# Vaccinia mCherry – inhibitors of vaccinia virus infection (mCherry reporter signal); Vaccinia virus mCherry reporter infection, fluorescence; Potency, µM (titrated, usually from 36.5 µM), inactives show at the highest dose activity change, negative = inhibition, actives largely listed as inhibitors; hit rate 0.63% among 310,000; calls by dose curve; tested in A549 cells; also: potency is read from the fitted curve at half-maximal effect; nearly all actives have a fitted effect of over 35% in size
# Starred values were filed as active, the others as inactive; i = inactive; ? = inconclusive; / = not tested or not shown; [ ] = another dose, or the depositor's remark. Unless noted, calls follow the shape of the dose curve; as a rule, active = well fitted curve in the direction sought with a large enough effect; inconclusive = small, poorly fitted or top-dose-only effect, or another doubt; inactive = no such curve, though single readings can be large; an effect the other way counts as inactive or inconclusive. % is scaled to controls: 0 for no effect and ±100 for the full control effect.
SMILES,FMDV inh,HCMV antiviral,HCV inhibitor,FBPA Giardia inh,Vaccinia Venus,Vaccinia mCherry
CC(=O)Nc1ccc(/C=C/c2ccc3cccc([N+](=O)[O-])c3n2)cc1,-14%,-90*,11µM*,-20%,-12%,?
CC(=NNC(=O)CSCC(=O)NN=C(C)c1ccccc1)c1ccccc1,-3%,?,-8%,/,-16%,-15%
C=C(NC(=O)C(=C)NC(=O)c1csc(C2=NC3c4csc(n4)C4NC(=O)c5csc(n5)C(C(C)(O)C(C)O)NC(=O)C5CSC(=N5)C(=CC)NC(=O)C(C(C)O)NC(=O)c5csc(n5)C3(CC2)NC(=O)C(C)NC(=O)C(=C)NC(=O)C(C)NC(=O)C(C(C)CC)NC2C=Cc3c(C(C)O)cc(nc3C2O)C(=O)OC4C)n1)C(N)=O (stereo not given),6%,/,/,-13%,-10%,-13%
CC(=O)c1sc(NC(=O)COc2ccc(C(C)C)c(C)c2)nc1C,-27%,-38,2.5µM*,1%,-1%,-2%
CCOc1ccc(-c2nn(-c3ccccc3)cc2C2NC(=O)NC(C)=C2C(=O)OC(C)C)cc1C (stereo not given),1%,-10,/,/,-4%,7%
CN(C(=O)c1ccc(NC(=O)C2CCN(C(=O)OC(C)(C)C)CC2)cc1)C1CCC1,-21%,-4,-26%,/,-11%,-23%
Cc1nc(C)c(C(=O)N/N=C/c2cc(Br)ccc2O)s1,-1%,-99*,?,20%,/,/
CN(Cc1c[nH]c2ccccc12)C1CCCCC1,-10%,-94*,-28%,1%,-5%,-19%
Cc1ccc(S(=O)(=O)N2CCN(C(=O)COC(=O)c3cccc(Cl)c3)CC2)c(C)c1,-4%,5,-8%,/,/,/
COc1ccc(C(=O)N2CCCC2(C#N)c2ccccc2)cc1[N+](=O)[O-] (stereo not given),?,69,14µM*,-4%,-24%,-14%
COc1cc2nc(N3CCNCC3)nc(N)c2cc1OC,9%,?,22µM*,2%,/,/
Cc1ccc(S(=O)(=O)Oc2cccc(N3C(=O)C4CC=CCC4C3=O)c2)cc1 (stereo not given),-19%,-5,2%,-1%,/,/
Cc1ccccc1NC(=O)COC(=O)c1ccc(CSc2ccc(Cl)cc2)cc1,23%,55,20%,8%,-1%,-9%
CC(=O)c1ccc(OC2C=CC(c3ccc(Cl)cc3)OC2CO)cc1 (stereo not given),/,/,/,2%[12.9 µM],/,/
CC(C)CCCN1CCN=C1N(C)C,-10%,-74*,13%,-6%,-10%,i
O=C(NCc1ccccc1Cl)c1csc([C@@H]2O[C@H](CO)[C@H](O)[C@H](O)[C@H]2O)n1,-18%,19,/,/,-9%,-11%
O=C(Nc1ccc(N2CCN(C(=O)c3ccccc3)CC2)cc1)c1ccc([N+](=O)[O-])o1,?,-101*,?,-18%,/,/
COC(=O)/C=C/[C@@H](CC1CCCC1)NC(=O)C(F)(F)F,/,-12,/,/,/,/
Cc1cc(C(=O)Nc2nc(-c3ccccn3)cs2)ccc1[N+](=O)[O-],3%,-72*,11µM*,?,-28%,?
O=[N+]([O-])/C=C/c1cn(Cc2ccccc2)c2ccccc12,-40%,-104*,-6%,-10%,-18%,/
Nc1nc(N)c2cc(CNc3ccc(Cl)c(Cl)c3)ccc2n1,35µM*,-69*,/,/,5.6µM*,?
COc1ccc(CC2NCCc3cc(OC)c(OC)cc32)cc1OC (stereo not given),/,/,/,-16%,/,/
O=c1c2ccccc2c(C=Nc2ccc(S(=O)(=O)Nc3ncccn3)cc2)c(O)n1-c1cccc(Cl)c1,/,-7,/,0%,/,/
Cc1ccc(C2=NOC(=O)/C2=C\C=C\c2ccccc2)cc1,14µM*,-109*,?,-14%,9%,-7%
O=C(Nc1ccc(Br)cc1)NC1CCCCCCC1,14%,-31,?,4%,-14%,i
SMILES,FMDV inh,HCMV antiviral,HCV inhibitor,FBPA Giardia inh,Vaccinia Venus,Vaccinia mCherry
NNC(=O)c1[nH]c2ccc([N+](=O)[O-])cc2c1-c1ccccc1,-13%,-89*,?,13%,-18%,-22%
CCOC(=O)C(C)N1C(=O)S/C(=C/c2cc(C)n(-c3ccncc3)c2C)C1=O (stereo not given),-9%,-12,10µM*,-12%,?,?
N#Cc1ccccc1Cn1cc(/C=C/[N+](=O)[O-])c2ccccc21,14µM*,-101*,?,-4%,?,?
Cc1ccc(Cn2c(C)c3cnn(CC(=O)NC4CCCC4)c(=O)c3c2C)cc1,-7%,-16,6%,-2%,-16%,?
Cc1ccc(S(=O)(=O)c2nnn3c2nc(NCCc2ccccc2)c2sccc23)cc1,-12%,-65*,/,/,?,?
CC(=O)NCCNC(=O)C1Cc2c(-c3cccc(NC(C)=O)c3)ccnc2O1 (stereo not given),-18%,1,/,/,6%,-1%
CCN(CC)C1=N/C(=C\c2ccc(OC)cc2)C(=O)N1c1ccccc1,?,-74*,?,-3%,14%,?
COc1ccccc1/C=C1/C(=O)N(c2ccccc2)N=C1C,2%,4,8%,-2%,-18%,i
O=C(C[n+]1c(Cl)ccc2ccccc21)c1ccc2ccccc2c1,/,/,/,/,-12%,-14%
Cc1cccc(NC(=S)NNC(=O)c2ccc(O)cc2O)c1C,15%,-98*,17%,24%,-12%,?
CC(C)Oc1ccc(Cn2c(-c3ccco3)n[nH]c2=S)cc1,3%,19,4%,8%,?,28µM*
COc1ccc(Br)cc1/C=C/c1ccc2cccc(O)c2n1,-15%,4,?,19%,-22%,-24%
c1ccc(C2N3CCCN23)cc1 (stereo not given),4%,40,2%,2%,-6%,-6%
Cc1ccc(Cl)cc1NC(=O)COC(=O)CC(C)(C)CC1=NS(=O)(=O)c2ccccc2N1,-16%,17,/,/,-16%,-16%
Cc1ccnc(NC(=O)c2cc3ccccc3o2)c1,28µM*,-5,-26%,/,-4%,i
O=C(O)Cn1cc(/C=C/[N+](=O)[O-])c2ccccc21,-9%,83,20%,-6%,9%,8%
Cc1cc2oc(=O)cc(CN3CCN(C/C=C/c4ccccc4)CC3)c2cc1O,/,-20,/,-10%,/,/
Cc1ccc(Oc2nc3c(C)cccn3c(=O)c2/C=C(\C#N)C(N)=O)cc1,18µM*,11,-19%,1%,-2%,-7%
CC1=NN(c2ccccc2)C(=O)/C1=C/C=C/c1ccccc1,35µM*,-69*,12%,-5%,6%,-8%
CCCNC(=O)C1(C)CCN(Cc2cc(-c3ccccc3)on2)C1 (stereo not given),9%,-6,/,/,-17%,19%
CCOc1ccc(/C=C/C(=O)C(C(N)=O)=C2SCCS2)cc1,22%,-73*,10%,-2%,-26%,4.5µM*
Cc1ccc2c(c1)c1c(c(=O)n(-c3cccc(Cl)c3)c(=O)n1CC(=O)NCC1CCCO1)n2C (stereo not given),-1%,4,/,/,-2%,-3%
CC(C)(C)c1ccc(C(=O)NCC(c2cccs2)S(=O)(=O)c2ccc(F)cc2)cc1 (stereo not given),20µM*,-31,/,/,-29%,?
COc1ccc(-c2noc(-c3ccc(NC4CCCC4)c([N+](=O)[O-])c3)n2)cc1,3%,8,/,/,-11%,-5%
CSc1ncccc1C(=O)NC1CCCc2c1cnn2-c1ccc(C)c(C)c1 (stereo not given),28µM*,-29,8.9µM*,11%,-15%,-22%
